Assay results published in PubChem BioAssay (Tox21).
Values joined by “and” are separate entries in the source; they are usually repeats but may differ in a detail not shown here. Equal entries are not always repeated. Results filed as inconclusive are left out. Entries that show only a call come without a potency. Some compounds were tested as several samples or in several runs, with calls that do not always agree. Active and inactive are the calls of the source. Unless noted, calls come from the whole dose curve; as a rule, active = well fitted curve in the direction sought with a large enough effect in the repeat runs; inconclusive = weak or mixed curves; inactive = no such curve, though single readings can be large; an effect the other way counts as inactive or inconclusive.

Legend:
[1] = qHTS assay to identify aromatase inhibitors - cell viability counter screen (AID 743084);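 note: cells stimulated with testosterone during compound exposure; nearly all actives have a fitted effect of over 55% in size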
[2] = target: Aryl hydrocarbon receptor (Homo sapiens) (UniProt P35869); assay: qHTS assay to identify small molecule that activate the aryl hydrocarbon receptor (AhR) signaling pathway (AID 743085); note: nearly all actives have a fitted effect of over 15% in size; note: potency is the fitted concentration of half-maximal effect;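 for activation: HG2L7.5c1 human HepG2 liver cells with stably integrated DRE-driven firefly reporter; series mostly up to about 70 µM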
Method in brief: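 24 h compound exposure, 37C, HepG2-derived HG2L7.5c1 cells with DRE-responsive luciferase. Readouts: fluorescence viability, then luminescence at room temperature after 30 min.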

[3] = qHTS assay to identify small molecule that activate the aryl hydrocarbon receptor (AhR) signaling pathway - cell viability counter screen (AID 743086);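 note: HepG2 liver cells carrying the AhR DRE luciferase reporter; series mostly up to about 70 µM; nearly all actives have a fitted effect of over 45% in size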
Method in brief: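 Cytotoxicity counter screen: CellTiter-Fluor signal (30 min, 37 C) in 4000 HepG2 cells/well carrying the DRE-luciferase reporter, following 24 h compound exposure at 37 C.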

[4] = target: Peroxisome proliferator-activated receptor gamma (Homo sapiens) (UniProt P37231); assay: qHTS assay to identify small molecule agonists of the peroxisome proliferator-activated receptor gamma (PPARg) signaling pathway (AID 743094; active = well fitted activation curve with a large enough effect in the signal ratio in the repeat runs, not every such curve was filed as active; the % refers to the signal ratio)
Method in brief: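 Reporter activation was scored by fluorescence of cleaved LiveBLAzer B/G substrate (1 h, room temperature) in PPARg-bla HEK293H cells previously treated 17 h at 37C with DMSO-dissolved compounds.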

[5] = qHTS assay to identify small molecule antagonists of the peroxisome proliferator-activated receptor gamma (PPARg) signaling pathway - cell viability counter screen (AID 743194); note: nearly all actives have a fitted effect of over 55% in size; note: potency is the fitted concentration of half-maximal effect
Method in brief: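 Viability was measured as CellTiter-Glo luminescence in GeneBLAzer PPARg UAS-bla HEK293H cells. These cells had been exposed 17 h at 37 C to compounds together with rosiglitazone at 50 nM final, with the beta-lactamase readout taken in the same wells.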

[6] = qHTS assay for small molecule agonists of the antioxidant response element (ARE) signaling pathway - cell viability counter screen (AID 743203; calls by dose curve; note: nearly all actives have a fitted effect of over 55% in size)
Method in brief: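 Viability counter screen: stably transfected ARE-bla HepG2 line, 16 hrs compound exposure at 37C/5% CO2, ATP-based CellTiter-Glo luminescence measured in the reporter wells.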

[7] = qHTS assay for small molecule activators of the heat shock response signaling pathway - cell viability counter screen (AID 743209); note: nearly all actives have a fitted effect of over 50% in size; note: potency is the fitted concentration of half-maximal effect
Method in brief: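 Viability of HSE-bla HeLa cells is measured with CellTiter-Glo in the wells already used for the reporter read. Compound exposure lasts 5 h at 37 C, and luminescence is read after 30 min at room temperature.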

[8] = qHTS assay for small molecule activators of the heat shock response signaling pathway (AID 743210; active = well fitted activation curve with a large enough effect in the signal ratio in the repeat runs, with a control signal flat, not every such curve was filed as active; the % refers to the signal ratio;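 note: HeLa cells with beta-lactamase reporter driven by heat shock elements; series mostly up to about 63 µM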)
Method in brief: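 Fluorescence from a cleaved B/G FRET substrate (2.5 h, room temp) reports HSE-driven beta-lactamase in HeLa cells treated 5 h at 37 C with DMSO-dissolved compounds.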

[9] = qHTS assay to identify small molecule agonists of the peroxisome proliferator-activated receptor delta (PPARd) signaling pathway - cell viability counter screen (AID 743211); note: nearly all actives have a fitted effect of over 55% in size; note: potency is the fitted concentration of half-maximal effect
Method in brief: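 Luminescent ATP viability assay (CellTiter-Glo, 30 min RT) in UAS-bla HEK293H cells carrying the PPAR delta reporter construct, 3000 cells/well, after a 17 h compound treatment at 37 C.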

[10] = target: Peroxisome proliferator-activated receptor delta (Homo sapiens) (UniProt Q03181); assay: qHTS assay to identify small molecule agonists of the peroxisome proliferator-activated receptor delta (PPARd) signaling pathway (AID 743212; calls by dose curve;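 note: HEK293H cells with PPARd UAS beta-lactamase reporter GeneBLAzer system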)
Method in brief: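 Steps: seed PPARd-bla HEK293H cells; incubate 5 h, 37 C, 5% CO2; add compounds in DMSO; incubate, 37 C; add LiveBLAzer B/G FRET substrate; hold 2 h at room temperature; measure fluorescence.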

[11] = qHTS assay to identify small molecule antagonists of the peroxisome proliferator-activated receptor delta (PPARd) signaling pathway - cell viability counter screen (AID 743213); note: nearly all actives have a fitted effect of over 50% in size; note: potency is the fitted concentration of half-maximal effect
Method in brief: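 Same-well viability: cells pre-incubated 5 h, dosed with compound plus 300 nM L165041, kept 17 h at 37 C, FRET substrate 2 h RT, then CellTiter-Glo 30 min RT and luminescence.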

[12] = qHTS assay to identify small molecule agonists of the farnesoid-X-receptor (FXR) signaling pathway - cell viability counter screen (AID 743218); note: nearly all actives have a fitted effect of over 45% in size; note: potency is the fitted concentration of half-maximal effect
Method in brief: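 Viability of FXR-bla HEK 293T cells is measured by ATP-based CellTiter-Glo luminescence following 16 h compound treatment at 37 C and a prior 2 h room-temperature beta-lactamase substrate step.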

[13] = qHTS assay to identify small molecule antagonists of the farnesoid-X-receptor (FXR) signaling pathway - cell viability counter screen (AID 743221; active = well fitted cell-killing curve with a large enough effect in the repeat runs, not every such curve was filed as active; note: nearly all actives have a fitted effect of over 50% in size; note: potency is the fitted concentration of half-maximal effect)
Method in brief: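 In GeneBLAzer FXR-UAS-bla HEK 293T cells stimulated with 50 uM chenodeoxycholic acid (final), compounds acted for 16 h at 37 C. Viability was assessed afterwards by CellTiter-Glo luminescence.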

[14] = target: Peroxisome proliferator-activated receptor gamma (Homo sapiens) (UniProt P37231); assay: qHTS assay to identify small molecule antagonists of the peroxisome proliferator-activated receptor gamma (PPARg) signaling pathway (AID 743191; calls by dose curve; note: series mostly up to about 63 µM; nearly all actives have a fitted effect of over 30% in size)
Method in brief: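 Beta-lactamase reporter under UAS control in HEK293H PPARg-bla cells; compound treatment 17 h at 37C. Read-out: fluorescence intensity after 1 h room-temperature incubation with LiveBLAzer B/G FRET substrate.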

[15] = target: Vitamin D3 receptor (Homo sapiens) (UniProt P11473); assay: qHTS assay to identify small molecule agonists of the vitamin D receptor (VDR) signaling pathway (AID 743222; calls by dose curve)
Method in brief: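 Fluorescence from cleaved LiveBLAzer B/G FRET substrate served as readout. VDR-bla cells had been treated 16 h at 37C with test compounds in DMSO, following a 4 h settling period, and substrate was loaded for 2 h at RT.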

[16] = target: Vitamin D3 receptor (Homo sapiens) (UniProt P11473); assay: qHTS assay to identify small molecule antagonists of the vitamin D receptor (VDR) signaling pathway (AID 743223; active = well fitted inhibition curve with a large enough effect in the signal ratio in the repeat runs, not every such curve was filed as active; the % refers to the signal ratio)
Method in brief: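 Agonist 1alpha,25-dihydroxyvitamin D3 (3 nM in well) was added with each compound to VDR-bla cells preincubated 4 h. Cells stood 16 h at 37C, then FRET substrate 2 h at room temperature; fluorescence intensity recorded.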

[17] = target: Bile acid receptor (Homo sapiens) (UniProt Q96RI1); assay: qHTS assay to identify small molecule antagonists of the farnesoid-X-receptor (FXR) signaling pathway (AID 743217; active = well fitted inhibition curve with a large enough effect in the signal ratio in the repeat runs, not every such curve was filed as active; the % refers to the signal ratio)
Method in brief: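 Screen of the Tox21 10K library in quantitative HTS format using FXR-UAS-bla HEK 293T reporter cells. Agonist chenodeoxycholic acid, 50 uM final, added with compounds; 16 h incubation at 37 °C; beta-lactamase FRET fluorescence measured.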

[18] = target: Bile acid receptor (Homo sapiens) (UniProt Q96RI1); assay: qHTS assay to identify small molecule agonists of the farnesoid-X-receptor (FXR) signaling pathway (AID 743220; active = well fitted activation curve with a large enough effect in the signal ratio in the repeat runs, not every such curve was filed as active; the % refers to the signal ratio)
Method in brief: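 FXR-UAS-bla HEK 293T cells carrying a UAS-driven beta-lactamase reporter were plated for 5 h at 37C/5% CO2, then exposed to DMSO-dissolved Tox21 10K compounds for 16 h at 37C. A LiveBLAzer B/G FRET substrate was loaded for 2 h at room temperature before fluorescence reading.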

[19] = target: Peroxisome proliferator-activated receptor delta (Homo sapiens) (UniProt Q03181); assay: qHTS assay to identify small molecule antagonists of the peroxisome proliferator-activated receptor delta (PPARd) signaling pathway (AID 743215; active = well fitted inhibition curve with a large enough effect in the signal ratio in the repeat runs, not every such curve was filed as active; the % refers to the signal ratio;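 note: cells stimulated with agonist L165041 at 300 nM final during compound exposure; series mostly up to about 62 µM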)
Method in brief: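 Plated HEK293H PPARd-bla cells rested 5 h at 37 C and 5% CO2. Compound, then agonist L165041 at 300 nM final, was added; 17 h at 37 C followed. Substrate loading, 2 h room temperature, fluorescence measured.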

[20] = qHTS assay for small molecule agonists of the antioxidant response element (ARE) signaling pathway (AID 743202; active = well fitted activation curve with a large enough effect in the signal ratio in the repeat runs, not every such curve was filed as active; the % refers to the signal ratio; note: potency is the fitted concentration of half-maximal effect)
Method in brief: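 Beta-lactamase reporter activity, read as fluorescence intensity, reflects ARE/Nrf2 pathway induction in HepG2 cells after 16 h compound exposure at 37 C; substrate loading was 2 h at room temperature.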

Sequence of Peroxisome proliferator-activated receptor gamma (Homo sapiens) (P37231 whole entry, looked up): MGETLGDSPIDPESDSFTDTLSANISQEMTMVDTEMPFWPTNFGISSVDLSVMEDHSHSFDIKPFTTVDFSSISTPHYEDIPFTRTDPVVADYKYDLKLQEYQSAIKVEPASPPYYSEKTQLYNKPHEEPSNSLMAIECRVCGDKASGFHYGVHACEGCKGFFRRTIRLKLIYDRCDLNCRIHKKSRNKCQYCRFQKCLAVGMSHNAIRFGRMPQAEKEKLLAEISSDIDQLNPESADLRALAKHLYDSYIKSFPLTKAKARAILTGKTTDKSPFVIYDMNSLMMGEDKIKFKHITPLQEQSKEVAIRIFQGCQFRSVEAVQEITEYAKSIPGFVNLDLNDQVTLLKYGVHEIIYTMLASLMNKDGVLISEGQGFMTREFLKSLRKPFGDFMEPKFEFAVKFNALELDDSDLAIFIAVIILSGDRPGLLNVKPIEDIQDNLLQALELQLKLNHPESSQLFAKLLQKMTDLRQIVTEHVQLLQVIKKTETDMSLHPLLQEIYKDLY
Sequence of Aryl hydrocarbon receptor (Homo sapiens) (P35869 whole entry, looked up): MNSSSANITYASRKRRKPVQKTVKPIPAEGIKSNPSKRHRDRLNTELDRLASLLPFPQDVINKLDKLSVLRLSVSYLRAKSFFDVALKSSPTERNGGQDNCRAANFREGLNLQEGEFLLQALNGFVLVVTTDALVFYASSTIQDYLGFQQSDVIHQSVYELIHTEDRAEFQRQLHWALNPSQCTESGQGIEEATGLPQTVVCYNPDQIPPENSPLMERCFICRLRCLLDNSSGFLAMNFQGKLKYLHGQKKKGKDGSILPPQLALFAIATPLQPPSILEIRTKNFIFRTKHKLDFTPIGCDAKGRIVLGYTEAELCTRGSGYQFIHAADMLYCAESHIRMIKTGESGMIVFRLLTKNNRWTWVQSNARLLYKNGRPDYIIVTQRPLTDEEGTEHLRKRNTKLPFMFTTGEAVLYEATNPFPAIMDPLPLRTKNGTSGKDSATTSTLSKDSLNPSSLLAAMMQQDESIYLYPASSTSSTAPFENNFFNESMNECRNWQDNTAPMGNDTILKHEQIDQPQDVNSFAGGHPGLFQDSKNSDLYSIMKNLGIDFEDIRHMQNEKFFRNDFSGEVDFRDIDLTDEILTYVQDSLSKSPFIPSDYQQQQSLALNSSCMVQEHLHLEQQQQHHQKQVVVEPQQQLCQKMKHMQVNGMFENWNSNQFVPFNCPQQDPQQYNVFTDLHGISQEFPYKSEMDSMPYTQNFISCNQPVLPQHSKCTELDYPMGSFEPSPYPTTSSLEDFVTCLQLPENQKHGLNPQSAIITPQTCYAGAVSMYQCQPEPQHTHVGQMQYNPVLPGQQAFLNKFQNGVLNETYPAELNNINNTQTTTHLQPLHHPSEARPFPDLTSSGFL
Sequence of Bile acid receptor (Homo sapiens) (Q96RI1 whole entry, looked up): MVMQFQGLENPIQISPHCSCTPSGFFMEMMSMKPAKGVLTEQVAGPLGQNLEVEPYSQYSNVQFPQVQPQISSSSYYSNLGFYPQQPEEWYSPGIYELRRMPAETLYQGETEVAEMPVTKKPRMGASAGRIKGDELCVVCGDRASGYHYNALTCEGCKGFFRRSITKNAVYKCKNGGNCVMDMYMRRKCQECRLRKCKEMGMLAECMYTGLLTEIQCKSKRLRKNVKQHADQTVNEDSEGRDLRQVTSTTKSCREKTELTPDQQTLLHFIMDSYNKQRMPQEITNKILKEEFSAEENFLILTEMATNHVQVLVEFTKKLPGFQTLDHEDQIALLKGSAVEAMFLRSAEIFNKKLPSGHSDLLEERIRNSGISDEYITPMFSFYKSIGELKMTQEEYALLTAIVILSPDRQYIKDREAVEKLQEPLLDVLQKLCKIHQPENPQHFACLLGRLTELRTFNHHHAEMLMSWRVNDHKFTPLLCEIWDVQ
Sequence of Vitamin D3 receptor (Homo sapiens) (P11473 whole entry, looked up): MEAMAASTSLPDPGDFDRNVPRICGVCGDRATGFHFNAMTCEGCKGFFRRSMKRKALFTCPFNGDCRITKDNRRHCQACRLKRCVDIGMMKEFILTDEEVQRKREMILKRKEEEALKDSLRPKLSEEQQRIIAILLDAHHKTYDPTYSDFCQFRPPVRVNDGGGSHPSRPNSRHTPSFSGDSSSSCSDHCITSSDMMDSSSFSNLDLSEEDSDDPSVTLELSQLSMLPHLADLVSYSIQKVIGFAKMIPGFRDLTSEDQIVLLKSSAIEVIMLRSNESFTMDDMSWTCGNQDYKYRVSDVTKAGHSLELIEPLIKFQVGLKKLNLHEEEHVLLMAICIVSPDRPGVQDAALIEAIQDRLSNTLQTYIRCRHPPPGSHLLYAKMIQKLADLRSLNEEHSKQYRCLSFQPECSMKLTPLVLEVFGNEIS
Sequence of Peroxisome proliferator-activated receptor delta (Homo sapiens) (Q03181 whole entry, looked up): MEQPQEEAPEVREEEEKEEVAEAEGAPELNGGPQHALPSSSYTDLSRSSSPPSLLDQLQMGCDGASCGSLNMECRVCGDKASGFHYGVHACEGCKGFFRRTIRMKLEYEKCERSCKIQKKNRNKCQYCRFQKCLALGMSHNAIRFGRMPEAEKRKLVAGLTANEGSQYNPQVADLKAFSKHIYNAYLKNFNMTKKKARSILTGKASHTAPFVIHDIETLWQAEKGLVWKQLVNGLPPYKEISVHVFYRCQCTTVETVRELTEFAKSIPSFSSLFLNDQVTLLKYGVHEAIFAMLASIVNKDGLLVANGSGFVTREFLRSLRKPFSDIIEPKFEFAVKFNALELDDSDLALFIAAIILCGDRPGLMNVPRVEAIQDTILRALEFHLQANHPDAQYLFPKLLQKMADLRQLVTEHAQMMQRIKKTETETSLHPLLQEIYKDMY

Row | SMILES | Potency [1] | Potency [2] | Potency [3] | Potency [4] | Potency [5] | Potency [6] | Potency [7] | Potency [8] | Potency [9] | outcome [10] | Potency [11] | Potency [12] | Potency [13] | Potency [14] | outcome [15] | outcome [16] | Potency [17] | outcome [18] | Potency [19] | Potency [20]
1 | CC(C)=CCCC(C)CCO (configuration not stated) | inactive | inactive | inactive | inactive | inactive | inactive | inactive | inactive | inactive | inactive | inactive | inactive | inactive |  |  |  |  |  |  | 
2 | C=C(C)C1CC=C(C)CC1 (configuration not stated) | inactive | inactive | inactive |  |  | inactive | inactive |  | inactive |  | inactive | inactive | inactive |  |  |  |  |  |  | 
3 | CC(=O)CC/C=C(\C)CCC=C(C)C | inactive | inactive |  | inactive | inactive | inactive | inactive |  | inactive |  | inactive | inactive | inactive | inactive | inactive | inactive |  |  |  | 
4 | CC(C)=CCC/C(C)=C\CO | inactive | inactive | inactive | inactive | inactive | inactive | inactive |  | inactive |  | inactive | inactive | inactive |  | inactive | inactive | inactive | inactive |  | 
5 | O=C(c1ccccc1)c1ccc(O)cc1O | inactive | inactive |  | inactive | inactive | inactive | inactive |  | inactive | inactive | inactive | inactive | inactive | inactive |  |  | inactive | inactive | inactive | 
6 | CCCCC(CC)COP(=O)(OCC(CC)CCCC)OCC(CC)CCCC (configuration not stated) | inactive | inactive |  | inactive | inactive | inactive | inactive |  | inactive | inactive | inactive | inactive | inactive | inactive | inactive | inactive | inactive | inactive |  | inactive
7 | CC(C)(C)NC(=O)[C@H]1CC[C@H]2[C@@H]3CC[C@H]4NC(=O)C=C[C@]4(C)[C@H]3CC[C@]12C | inactive | inactive | inactive | inactive |  | inactive | inactive | inactive | inactive | inactive | inactive | inactive | inactive |  | inactive |  |  | inactive | inactive | 53900 nM (active)
8 | CC(=O)c1ccccn1 | inactive | inactive |  | inactive | inactive | inactive | inactive | inactive | inactive | inactive | inactive | inactive | inactive | inactive | inactive | inactive | inactive | inactive | inactive | inactive
9 | CC(=O)C1(C)CC2=C(CCCC2(C)C)CC1C (configuration not stated) | inactive | inactive |  | inactive | inactive | inactive | inactive | inactive | inactive | inactive | inactive | inactive | inactive | inactive | inactive | inactive |  |  |  | 
10 | C[Si](C)(C)O[Si](C)(C)C | inactive | inactive |  | inactive | inactive | inactive | inactive | inactive | inactive | inactive | inactive | inactive | inactive | inactive | inactive | inactive | inactive | inactive |  | inactive
11 | CC(C)CC(C)(O)C#CC(C)(O)CC(C)C (configuration not stated) | inactive | inactive | inactive |  | inactive | inactive | inactive | inactive | inactive |  | inactive | inactive | inactive |  | inactive | inactive |  |  |  | 
12 | CC(C)OC=O | inactive | inactive |  | inactive | inactive | inactive | inactive |  | inactive | inactive | inactive | inactive | inactive | inactive | inactive | inactive | inactive | inactive | inactive | inactive
13 | COC(C)COC(C)COC(C)CO (configuration not stated) | inactive | inactive |  | inactive | inactive | inactive | inactive |  | inactive | inactive | inactive | inactive | inactive | inactive | inactive | inactive | inactive | inactive | inactive | inactive
14 | O=C(Nc1ccc([N+](=O)[O-])cc1Cl)c1cc(Cl)ccc1O | inactive | 211 nM (active) | inactive |  | 123 nM (active) and 461 nM (active) |  | 309 nM (active) |  | 219 nM (active) and 259 nM (active) |  | 1640 nM (active) | 1.38 µM (active) and 1.16 µM (active) | 3260 nM (active) |  |  |  |  | inactive |  | 
15 | O=CCc1ccccc1 | inactive | inactive | inactive | inactive | inactive | inactive | inactive | inactive | inactive |  | inactive | inactive | inactive |  | inactive | inactive | inactive | inactive |  | 
16 | C#C[C@]1(O)CC[C@H]2[C@@H]3CCc4cc(OC)ccc4[C@H]3CC[C@@]21C | inactive | inactive | inactive | inactive |  | inactive | inactive |  |  | inactive | inactive | inactive | inactive |  | inactive | inactive | inactive | inactive |  | 
17 | CN1C(C(=O)Nc2ccccn2)=C(O)c2ccccc2S1(=O)=O | inactive | inactive and 24.6 µM (active) |  | inactive | inactive | inactive | inactive |  | inactive | inactive | inactive | inactive | inactive | inactive | inactive | inactive | inactive | inactive | inactive | inactive
